The sample as a whole holds a higher share of hits than the screen did.
Pf Dd2 growth = qHTS Primary assay for Inhibitors of Plasmodium falciparum Dd2 growth in vitro | AID 1347417, 2020 | hit rate 4.3% among 120,000 | Potency, µM (highest dose often 28.9 µM), for inactives: at the top dose activity, negative = inhibition, hits mostly inhibitors | P. falciparum Dd2 growth, SYBR Green, 72 h; active = well fitted inhibition curve with a large enough effect;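 note: plate controls were DMSO vehicle for no effect and reference drug for full effect; nearly all actives have a fitted effect of over 65% in size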
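Readout: SYBR Green fluorescence, 485 nm excitation, 535 nm emission, after ~16 h lysis at 37C. Before that, Dd2-infected red cells (2.5% hematocrit) grew 72 h with compound, 29 uM top final concentration.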
The depositor's hits bear a star; i = inactive; [ ] = another dose, or the depositor's remark. Potency is the fitted concentration of half-maximal effect.

SMILES	Pf Dd2 growth
N#Cc1ccc(CN2CCCOCCNC(=O)CC2)cc1	-8%
Cc1ccc(C(=O)N2C[C@@H](N)C[C@H]2C(=O)NC(C)C)cc1N1CCNC1=O	1%
O=C(Nc1ccc(F)cc1)N1CC[C@H]2CC(=O)N(c3ccccc3)CC[C@H]2C1	11%[44.1 µM]
COc1cc2c(cc1OC)C(CNC(=O)c1ccccc1Cl)N(C(=O)Nc1ccccc1F)CC2 (centres undefined)	-3%
Cc1cc2cc(-c3c(C)noc3C)nc(Nc3ccccc3)c2o1	-28%[44.1 µM]
CCc1noc(-c2cccn3c(CNC(=O)c4ccoc4)nnc23)n1	i
COc1ccccc1NC(=O)c1c(NCc2sccc2C)sc2c1CCCCC2	11µM*
COc1ccccc1CCC(=O)NC1CCc2nn(CC3CC3)c(=O)n2CC1 (centres undefined)	-18%
C[C@@H]1C(=O)O[C@H]2[C@H]1CC[C@@]1(C)Cc3sc(NS(=O)(=O)c4ccc(F)c(Cl)c4)nc3[C@@H](C)[C@H]21	-13%
COc1ccccc1-c1nnc([C@H]2CCN(Cc3ccc(C(=O)O)cc3)C2)o1	i
CCC(C)NC(=O)C(NC(=O)c1cccc(C)c1)C1CCN(C(=O)c2ccccc2F)CC1 (centres undefined)	i
Cc1ccc(Cl)cc1-n1nc(-c2c(C)nc3scc(CC(=O)NCC(C)C)n3c2=O)cc1C	-3%
CC(C)c1nc2c(c(-c3ccc(O)cc3)n1)CN(C(=O)C1CC1)CC2	i
O=C(O)C1CC2(CCN(C(=O)c3ccc4c(c3)OCCO4)CC2)CN1 (centres undefined)	-7%
COc1ccc(-c2nc3c(c(=O)[nH]2)CCN(C(=O)COc2ccccc2C)C3)cc1	i
O=C(O)C[C@@H]1CCN(C(=O)c2ccco2)C[C@@H]1CCN1CCN(c2ccc(F)cc2)CC1	6%
Cc1nn2c(c1-c1ccccc1Oc1ccccc1)N(CC1CCOCC1)CCC2	7.9µM*
Cc1ccsc1CN1CCc2nc(N(C)C)[nH]c(=O)c2CC1	-27%[5.79 µM]
N#Cc1ccc(S(=O)(=O)N2CCC[C@H]2C(=O)N2CCCCCCNC(=O)CC2)cc1	8%
CCOc1ccc(-c2nnc3n2CCCC3)cc1OCC	18%
CCN(CC)c1cc(CCC(=O)N2CCN(c3ccc(Cl)cc3)CC2)ccn1	8.9µM*
CCOC(=O)C1=C(C)N=C2SC=C(CC(=O)N3CCOCC3)N2C1c1cccc(OC)c1OC (centres undefined)	i
COc1ccc(S(=O)(=O)N2CCCC(Cc3noc(-c4cnccn4)n3)C2)cc1 (centres undefined)	i
COc1ccc(CCNc2ncnc3c2CN(c2ccc(Cl)cc2)C(=O)N(C)C3)cc1	-4%
CS(=O)(=O)N1CCC(C2CCN(C(=O)NCc3ccco3)C2)CC1 (centres undefined)	3%
SMILES	Pf Dd2 growth
Cc1cc(N2C[C@H]3CN(C(=O)CN(C)C)C[C@@]3(C(=O)O)C2)nc(N)n1	1%
CN1C(=O)CS(=O)(=O)C12CCN(C(=O)COc1ccc(F)cc1)CC2	-1%
CCOC(=O)c1sc(NC(=O)c2cc3nc(-c4ccc(Br)cc4)cc(C(F)(F)F)n3n2)c(C(=O)OCC)c1C	39%
Cc1cc(C(F)(F)F)n(CC(C)Cn2cc(-c3cncnc3)nn2)n1 (centres undefined)	-21%
CNC(=O)c1ccc(Cn2ccn3nc4c(c3c2=O)CCCC4)cc1	i
COc1ccc(-c2ccc3ncc(Nc4ccc5c(c4)OCCO5)n3n2)cc1OC	i
COc1cccc(CN2CCCC(C(=O)NCc3ccncc3)CCNC(=O)CC2)c1 (centres undefined)	-5%
COc1ccc(OCC(=O)N2CCN(C(=O)c3ccc(OC)c(OC)c3)CC2)cc1	14%
Cc1cccnc1C(=O)N[C@@H]1CN(Cc2ccccc2)C[C@H]1CN(C)C	0%
Cc1ccc(C(=O)NC2CCN(c3cc(C(F)(F)F)nc(C)n3)CC2)cc1	i
O=[N+]([O-])c1cccc(-c2noc([C@@H]3Cc4nc[nH]c4CN3CC3CCCCC3)n2)c1	14µM*
Cc1nc(CN2C(=O)OC3(CCN(C(=O)Cc4ccc(O)cc4)CC3)C2(C)c2ccccc2)cs1 (centres undefined)	i
CCCS(=O)(=O)N1CCC(N2CC(OCC3CC3)C23CCOCC3)CC1 (centres undefined)	i
CN(Cc1ccccc1)C(=O)C[C@@H]1CCNC[C@@H]1Cc1cc(CN(C)c2ccccc2)on1	-30%
COc1ccc(CN2CC[C@@H]3[C@H]2C(=O)NC[C@H](CCC(=O)NCc2ccc(F)cc2)N3C)cc1	i
CCOC(=O)c1c(C)oc2nc(C)nc(NCCc3ccc(S(N)(=O)=O)cc3)c12	i[5.79 µM]
CC(C)N1C(=O)[C@@H]2[C@@H](CCN2C(=O)CSCC(=O)O)N(Cc2cccc(F)c2)C1=O	-5%[44.1 µM]
CN(CC1CCOC1)C(=O)NCc1ccco1 (centres undefined)	46%[5.79 µM]
O=c1[nH]c(C2CCCN(Cc3ccccc3)C2)nn1-c1ccccc1 (centres undefined)	-22%[44.1 µM]
COc1ccc(Cl)cc1NC(=O)Cn1c(=O)c(-c2noc(C)n2)c2n(c1=O)CCCC2	-15%
CCN1c2cc(C(=O)Nc3ccc(N(C)C)cc3)ccc2C(=O)N2CCCCC21 (centres undefined)	i
CN1C(=O)C(CC(=O)NCc2noc(-c3c(F)cccc3F)n2)N(C)C1=O (centres undefined)	1%
O=C(Nc1ccccc1)Nc1ccc([C@H]2OCC(=O)N(Cc3ccccc3)[C@@H]2CO)cc1	i
Cc1cccc(N2CCN(S(=O)(=O)c3cc(Br)cc4c3N(C(=O)C3CC3)CC4)CC2C)c1 (centres undefined)	11µM*
NCc1cccc(-c2cncnc2)c1	6%[44.1 µM]
SMILES	Pf Dd2 growth
COc1cccc(Nc2ncc(-c3cccc(N(C)C)c3)c3c2OCC3)c1	-8%[44.1 µM]
Cc1ccc(CN2CCc3oc(C)c(C(=O)N4CCSCC4)c3C2)cc1	10µM*
CN1C(=O)CC(C(=O)O)C12CCN(C(=O)NCCc1ccccc1F)CC2 (centres undefined)	-3%
CCCCNC(=O)Cc1csc2nc(C)c(-c3cc(C)n(-c4cccc(Cl)c4)n3)c(=O)n12	7.9µM*
CN1CCN(c2cc(N3CCCC(CO)(CC4CC4)C3)nc(N)n2)CC1 (centres undefined)	-3%
COc1ccc(-c2cc(-c3ccc(F)cc3)cn3cncc23)cc1	3.2µM*
Cc1cccc(N2CCN(C(=O)C3CCCN(C(=O)c4cccnc4)CCC(=O)NCC3)CC2)c1 (centres undefined)	6%
CC(C)[C@@H]1CN(C(=O)CCCS(N)(=O)=O)C[C@H]1C(=O)O	5%
O=C(CCC1CCCC1)N1CCC2(CC1)CC(N(Cc1ccc(F)cc1)C1CC1)CCO2 (centres undefined)	3.5µM*
COc1cc2c(cc1C(=O)N1CCNCC(O)C1)CCC2 (centres undefined)	-11%
Cn1nnnc1SCCCNCc1cccc(OCc2ccc(F)cc2)c1	5.6µM*
CCN(CC)C(=O)CCc1c(C)nn(-c2ccccc2)c1Oc1ccccc1	10µM*
COc1ccc2[nH]c3c(c2c1)CCN(C)C31CCN(C(=O)C2CCCC2)CC1	i
COc1ccc2nc3n(c2c1)[C@@H](CNC1CCN(C)CC1)COC3	13%[44.1 µM]

Compound activity: PubChem, National Center for Advancing Translational Sciences (NCATS)
